In PubChem BioAssay AID493185 (National Center for Advancing Translational Sciences (NCATS), 2011):
Unmarked numbers belong to inactive results. The source made the active and inactive calls. Calls follow the shape of the dose curve; as a rule, active = well fitted activation curve with a large enough effect; inconclusive = small, poorly fitted or top-dose-only effect; inactive = no such curve, though single readings can be large or run the other way.

experiment: Counterscreen for Identifying a Potential Treatment of Ataxia-Telangiectasia: Hit Validation; settings: cell-free AlphaLISA/AlphaScreen artifact counterscreen, PBS only, no cells; series mostly up to 76.9 µM; activation: at the top concentration; as to activation: 0% is about no effect
Method in brief: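 Without cells, compounds at up to 76.7 uM final were combined with premixed anti-pKAP1/anti-KAP1 AlphaLISA bead reagents, protease inhibitors and lysis buffer; signal read after 6 hr at 25C to flag assay-platform artifacts.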
Potency is read from the fitted curve at half-maximal effect.

Going from `COc1cccc(CN2CCN(Cc3cc(OC)c(OC)cc3OC)CC2)c1` to `COc1ccccc1N1CCN(C(=O)c2cc(=O)c3c(C)cc(C)cc3o2)CC1`, the “activation” value falls from -0.752% to -5.38%.

Compared with `COc1ccc(OC)c(C2CC(c3ccccc3)=NN2C(=S)Nc2ccccc2)c1` (stereo not given), `CCS(=O)(=O)N1Cc2ccccc2CC1C(=O)Nc1cccc(OC)c1` (stereo not given) is lower in “activation” value: -3.76% for the first, -15.4% for the second.

First: O=C(c1cccc(F)c1)N1CCCC(C(=O)N2CCCCCC2)C1 (stereo not given)
Second: CCOc1cccc(C(=O)Nc2ccccc2N2CCN(C(=O)C(C)C)CC2)c1
The “activation” value of the first is higher: 6.92% for the first, 5.74% for the second.

Going from `Cc1cccc(C)c1NC(=O)COC(=O)c1cc(=O)c2ccccc2o1` to `O=C(CN1C(=O)c2cccc([N+](=O)[O-])c2C1=O)NCc1ccccc1`, the “activation” value rises from -16.9% to 8.27%.

Going from `CC1(C)CC2(CCO1)OC(=O)CC2C(=O)Nc1c(Cl)cccc1Cl` (stereo not given) to `O=C(Nc1cccc([N+](=O)[O-])c1)N1CCCc2ccccc21`, the “activation” value falls from 7.38% to -14.3%.

Compared with `C=CCC(CC)C(=O)NC(=O)N1CCCc2ccccc21` (stereo not given), `CCOC(=O)CNS(=O)(=O)Cc1ccccc1` is higher in “activation” value: -6.15% for the first, 6.77% for the second.

First: O=C(CCC(=O)c1ccc(F)cc1)Nc1cccc(Br)c1
Second: Oc1ccc(-c2nccc(-c3ccc(F)cc3)n2)cc1
The “activation” value of the first is higher: -0.752% for the first, -7.52% for the second.

Going from `CCN1CCN(c2oc(COc3ccc(Cl)cc3)nc2C#N)CC1` to `COc1ccc(N2CCN(C(=O)c3cc4cc(Cl)ccc4[nH]3)CC2)cc1`, the “activation” value falls from 78.5% to 1.5%.

Going from `CC1=NN(C(C#N)c2ccc([N+](=O)[O-])cc2)C(C)(C)C1` (stereo not given) to `COc1ccc(-c2nn(C)c(=O)[nH]2)cc1`, the “activation” value rises from -3.08% to 6.56%.

Going from `S=c1[nH]nc(Cn2c(-c3ccccn3)nc3ccccc32)n1-c1ccc2c(c1)OCCO2` to `N#Cc1c2c(c(-n3cnc4ccccc43)n3c1nc1ccccc13)CCC2`, the “activation” value falls from -6.15% to -10.7%.

Going from `O=C1C(Cl)=C(Nc2ccccc2)C(=O)c2ccccc21` to `O=C(O)c1nccnc1C(=O)Nc1ccccc1-c1ccccc1`, the “activation” value rises from 3.01% to 9.02%.

Compared with `CCOC(=O)c1cccc(N2C(=O)C3C4C=CC(CC4)C3C2=O)c1` (stereo not given), `Cc1ccc(OCC(=O)N(Cc2cccs2)C2CCS(=O)(=O)C2)cc1C` (stereo not given) is lower in “activation” value: 37.7% for the first, 0.752% for the second.

Compared with `Cc1ccc(NC(=O)NC(=O)N(C(C)C)S(C)(=O)=O)nc1`, `COc1ccc(Cl)cc1NC(=O)C[n+]1cccc(C)c1` is higher in “activation” value: 3.76% for the first, 9.02% for the second.

Going from `CCc1ccc(C2c3[nH]c4ccccc4c3CCN2C(=O)c2cc[n+]([O-])cc2)cc1` (stereo not given) to `O=C(/C(=C/c1ccc(Cl)cc1)c1nc2ccccc2[nH]1)c1cccs1`, the “activation” value falls from 22.6% to -3.28%.

Going from `CCCN1CN(c2ccccc2)C(=S)N(c2ccccc2)C1` to `COc1ccccc1N1CN(CCc2ccccc2)CNC1=S`, the “activation” value falls from -2.26% to -36.2%.

First: C(=N\Nc1ccccn1)/c1c[nH]c2ccccc12
Second: Cn1cc(/C=N/NC(N)=S)c2ccccc21
The “activation” value of the first is higher: -13.1% for the first, -17.2% for the second.

Compared with `COc1cc(/C=C2\CCOC2=O)cc(OC)c1OC`, `COc1cc(/C=C2\SC(=S)N(C(C(=O)O)c3ccccc3)C2=O)ccc1O` (stereo not given) is lower in “activation” value: 17.2% for the first, -27.9% for the second.

First: CC1CC(C)CN(S(=O)(=O)c2ccc(C(=O)NCCCn3ccnc3)cc2)C1 (stereo not given)
Second: C=CCOC(=O)C1=C[C@H](c2coc3ccccc3c2=O)C[C@H](OCc2ccc(CO)cc2)O1
The “activation” value of the first is lower: -32.8% for the first, -20.8% for the second.

Compared with `OC1(CC#CCN2CCCCC2)c2ccccc2-c2ccccc21`, `Fc1cccc(Cl)c1/C=C/c1cnc2ccccc2n1` is lower in “activation” value: -7.69% for the first, -13.1% for the second.

In the case of `COc1ccc(C2NC(=S)NC3=C2N2CCC3CC2)cc1` (stereo not given), the “activation” value is reported as -22.3%.

In the case of `CCN(CC)c1ccc2cc(-c3nc4ccccc4[nH]3)c(=O)oc2c1`, the Potency is reported as 4.63 µM (active).
